{"source": "PubChem BioAssay AID488857", "about": "(Sanford-Burnham Center for Chemical Genomics, 2010)", "note": "In all, about 1,400 compounds went through this assay and about 560 (40%) were called active.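 How the source made its calls: active means mean inhibition over duplicate tests at 10 µM above 50%; inactive means the rest.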 The set was probably picked from earlier hits. The list shows a part of the results."}
{"experiment": "ASC/caspase-1 reporter retest in S. cerevisiae at one dose, specificity check for NALP1 project (AID 488857)", "details": "S. cerevisiae ASC/Caspase-1, beta-galactosidase luminescence, 24 h; at 10 µM; stronger effect = higher value"}
{"smiles": "Cc1cc(C)cc(NS(=O)(=O)c2ccc(NC(=S)Nc3ccccc3)cc2)c1", "inhibition": "23.9% (inactive)"}
{"smiles": "O=C(O)c1cccnc1C(=O)N1CCc2c([nH]c3ccccc23)C1C(F)(F)F", "note": "(centres undefined)", "inhibition": "18.5% (inactive)"}
{"smiles": "COc1ccc(-c2noc(CCC(=O)N3CCC(C)CC3)n2)cc1", "inhibition": "47.6% (inactive)"}
{"smiles": "CC(C)CC(=O)N1CCN(c2ccc([N+](=O)[O-])cc2Cl)CC1", "inhibition": "39.9% (inactive)"}
{"smiles": "Cc1ccc(Sc2nnc(Cc3ccccc3)c3ccccc23)cc1", "inhibition": "48.1% (inactive)"}
{"smiles": "CCCCCCNc1nc(NCc2ccco2)nc(OCC)n1", "inhibition": "56.7% (active)"}
{"smiles": "O=c1ncn(-c2cccc(F)c2)c2ncccc12", "inhibition": "35.6% (inactive)"}
{"smiles": "O=C(CSCc1ccc(F)cc1)NCc1ccco1", "inhibition": "47.5% (inactive)"}
{"smiles": "C#C[C@]1(O)CC[C@H]2[C@@H]3CCc4cc(O)ccc4[C@H]3CC[C@@]21C", "inhibition": "79.5% (active)"}
{"smiles": "FC(F)(F)C(F)(F)c1nnc2ccc(-n3ccnc3)nn12", "inhibition": "33.5% (inactive)"}
{"smiles": "Cc1ccc(Cn2nnnc2CN2CCC(c3nc4ccc(Cl)cc4[nH]3)CC2)cc1", "inhibition": "31.4% (inactive)"}
{"smiles": "Cc1cc(N/N=C/c2cccc(Cl)c2)nc(NCc2ccccc2)n1", "inhibition": "55.9% (active)"}
{"smiles": "CC1(O)N(Cc2ccccc2)C(=O)OC12CCCCC2", "note": "(centres undefined)", "inhibition": "45.9% (inactive)"}
{"smiles": "O=[N+]([O-])c1ccc(N2CCN(c3ccc(Cl)nn3)CC2)c(Cl)c1", "inhibition": "47.7% (inactive)"}
{"smiles": "CCCCOC(=O)Oc1ccc2c(=O)c(Oc3cc(C)cc(C)c3)coc2c1", "inhibition": "54.9% (active)"}
{"smiles": "O=C1c2ccccc2C(Nc2ccc(Cl)cn2)N1Cc1ccccc1", "note": "(centres undefined)", "inhibition": "52.1% (active)"}
{"smiles": "Fc1ccc(N2CCN(Cc3cnc(Oc4ccc(Br)cc4)s3)CC2)cc1", "inhibition": "14.7% (inactive)"}
{"smiles": "Cn1c(SCC(=O)NC(c2ccccc2)c2ccccc2)nnc1-c1cccs1", "inhibition": "35.6% (inactive)"}
{"smiles": "Clc1ccc(OCCCNCc2ccccc2)c2ccccc12", "inhibition": "53.2% (active)"}
{"smiles": "CC(=O)N1CC[n+]2c(-c3ccc(Cl)cc3Cl)csc21", "inhibition": "23.9% (inactive)"}
{"smiles": "Cc1ncc(S(=O)(=O)c2ccccc2)c(-c2ccccc2Cl)n1", "inhibition": "7.65% (inactive)"}
{"smiles": "Cc1oc(-c2ccccc2Cl)nc1CSc1nc2c(c(=O)[nH]1)CCC2", "inhibition": "21.4% (inactive)"}
{"smiles": "C=C(C)C(=O)Nc1nnc(-c2cccs2)s1", "inhibition": "36.6% (inactive)"}
{"smiles": "CC/C(=N\\NC(=O)c1ccccc1Cl)c1ccc(Br)s1", "inhibition": "38.1% (inactive)"}
{"smiles": "C=C(C)C(=O)Nc1cccc(C(C)=O)c1", "inhibition": "38.2% (inactive)"}
{"smiles": "COc1ccc(NC(=S)N(C(C)C)C2CCN(C(C)C)CC2)cc1Cl", "inhibition": "25.9% (inactive)"}
{"smiles": "CCOc1ccc(C(=O)NC(=S)Nc2ccccc2N2CCCCC2)cc1[N+](=O)[O-]", "inhibition": "62.5% (active)"}
{"smiles": "COc1ccc2c(c1)CC/C(=C/c1ccco1)C2=O", "inhibition": "68.5% (active)"}
{"smiles": "COC(=O)N/N=C/c1ccc(OC(=O)c2ccco2)c(OC)c1", "inhibition": "30.8% (inactive)"}
{"smiles": "CC(C)(C)c1ccc(/C=C/C(=O)c2ccc(NC3=NCCCS3)cc2)cc1", "inhibition": "53.1% (active)"}
{"smiles": "CCc1ccc(OCC(=O)Nc2ccc(CN3CCCCC3)cc2)cc1", "inhibition": "55.1% (active)"}
{"smiles": "CCCCOc1ccccc1NC(=O)c1ccco1", "inhibition": "46.5% (inactive)"}
{"smiles": "O=S(=O)(/N=C/c1c(O)ccc2ccccc12)c1cccs1", "inhibition": "20.6% (inactive)"}
{"smiles": "C=CCNC(=S)N/N=C(\\C)c1ccccn1", "inhibition": "90.2% (active)"}
{"smiles": "COc1ccc(N2C(=O)C(Cl)=C(Nc3c(C)n(C)n(-c4ccccc4)c3=O)C2=O)cc1", "inhibition": "29.6% (inactive)"}
{"smiles": "Cc1cccc(N2C(=O)CC(Sc3ccccc3C(=O)O)C2=O)c1", "note": "(centres undefined)", "inhibition": "49.3% (inactive)"}
{"smiles": "COc1ccc(-c2cn3cccnc3n2)cc1Br", "inhibition": "78.9% (active)"}
{"smiles": "Cc1ccc(C)c(NC(=O)c2ccc(OC(=O)c3ccco3)cc2)c1", "inhibition": "35.5% (inactive)"}
{"smiles": "O=C(NCC1CCCO1)C(c1cccs1)N(Cc1cccs1)C(=O)Cn1nnc(-c2cccs2)n1", "note": "(centres undefined)", "inhibition": "39.1% (inactive)"}
{"smiles": "O=C(CN1CCN(c2ccccc2)CC1)Nc1ccc2c(c1)CCC2", "inhibition": "21.1% (inactive)"}
{"smiles": "N/C(Cc1ccc(Cl)cc1Cl)=N\\OC(=O)c1cccs1", "inhibition": "53.2% (active)"}
{"smiles": "Cc1ccc(NC(=O)N(C2CCCCC2)C(C)c2cccnc2)cc1C", "note": "(centres undefined)", "inhibition": "48.4% (inactive)"}
{"smiles": "O=C(/C=C/c1ccccn1)c1ccc(Br)cc1O", "inhibition": "85.5% (active)"}
{"smiles": "O=[N+]([O-])/C(C(=C(Cl)Cl)N1CCN(Cc2ccccc2)CC1)=C1\\NCCN1Cc1ccc(Cl)nc1", "inhibition": "41.5% (inactive)"}
{"smiles": "C=C(C(=O)c1ccccc1)C(C)C(=C)C(=O)c1ccccc1", "inhibition": "59.5% (active)"}
{"smiles": "O=C(COc1cccc2ccccc12)N1CCN(c2ccccc2)CC1", "inhibition": "52% (active)"}
{"smiles": "CCOC(=O)c1c(O)c2cc(Cl)ccc2n(CC)c1=O", "inhibition": "40.3% (inactive)"}
{"smiles": "CSc1ccc(/C=C/C(=O)c2ccc(O)cc2)cc1", "inhibition": "81.2% (active)"}
{"smiles": "COc1cc(Cc2cnc(N)nc2N)cc(OC)c1OC", "inhibition": "14.2% (inactive)"}
{"smiles": "COC(=O)c1c(NC(NC(=O)C(C)C)C(Cl)(Cl)Cl)sc2c1CCC2", "note": "(centres undefined)", "inhibition": "33.2% (inactive)"}
{"smiles": "CCCCN(Cc1ccccc1)C(=O)C1CCN(Cc2sccc2C)CC1", "inhibition": "45.2% (inactive)"}
{"smiles": "Cc1cccc(N=C2NC(=O)/C(=C\\c3cccs3)S2)c1", "inhibition": "62.8% (active)"}
{"smiles": "COc1ccc(NC(=O)N2CCC(CO)(CC3CCCCO3)CC2)c(OC)c1", "note": "(centres undefined)", "inhibition": "40.4% (inactive)"}
{"smiles": "COCC(=O)OCC(=O)Nc1cc(C(C)(C)C)nn1-c1ccccc1", "inhibition": "21.4% (inactive)"}
{"smiles": "CC(=O)c1ccc(S(=O)(=O)N2CCCC2)cc1", "inhibition": "46.1% (inactive)"}
{"smiles": "CCC(C)NC(=O)c1cc2cc3ccc(OC)cc3nc2s1", "note": "(centres undefined)", "inhibition": "56.8% (active)"}
{"smiles": "Nc1ccc(C(=O)c2cccs2)cc1", "inhibition": "54.2% (active)"}
{"smiles": "COc1ccc(/C=N/OC(=O)Nc2ccccc2)cc1[N+](=O)[O-]", "inhibition": "32.5% (inactive)"}
{"smiles": "O=C(CN1C(=O)C2C3C=CC(C3)C2C1=O)NCCc1ccccc1", "note": "(centres undefined)", "inhibition": "23.8% (inactive)"}
{"smiles": "Cc1onc(-c2ccccc2Cl)c1C(=O)N1C=CC(C(F)(F)F)=NCC1", "inhibition": "77.5% (active)"}
{"smiles": "Cc1ccc(-c2csc(NC(=O)c3ccc(F)cc3)c2C(=O)O)cc1", "inhibition": "93.8% (active)"}
{"smiles": "Cc1ccc(NC(=O)CSC2=Nc3ccccc3C3CC=NN23)c(C)c1", "note": "(centres undefined)", "inhibition": "56.6% (active)"}
{"smiles": "COc1cc2ccccc2c2c1CCCC2=O", "inhibition": "30% (inactive)"}
{"smiles": "C=CCc1ccc(OCCCOc2ccc(C)cc2OC)c(OC)c1", "inhibition": "31.8% (inactive)"}
{"smiles": "Cc1cc(C)n(C(C[N+](=O)[O-])c2ccc(Cl)cc2)n1", "note": "(centres undefined)", "inhibition": "99.2% (active)"}
{"smiles": "Cc1nc2cc(C(=O)NCc3ccc4c(c3)OCO4)ccc2n1-c1ccc(Br)cc1", "inhibition": "58.9% (active)"}
{"smiles": "CCOc1ccc(NC2=C(OC)C(=O)c3ccccc3C2=O)cc1", "inhibition": "44.1% (inactive)"}
{"smiles": "CN1CCN(C2=C(Cl)C(=O)N(CCc3ccccc3)C2=O)CC1", "inhibition": "47.1% (inactive)"}
{"smiles": "Cc1cc(C)cc(-n2nnc(C(=O)NCc3ccccc3)c2N)c1", "inhibition": "53.6% (active)"}
{"smiles": "O=C1C=CC(=O)N1CCNc1ncc(C(F)(F)F)cc1Cl", "inhibition": "44% (inactive)"}
{"smiles": "CCC(C)C(=O)N1c2ccccc2C(=C2SC(C(=O)OC)=C(C(=O)OC)S2)C(=S)C1(C)C", "note": "(centres undefined)", "inhibition": "51.8% (active)"}
{"smiles": "CCCCN(C)CCC(=O)Nc1ccc(Cl)cc1", "inhibition": "39.2% (inactive)"}
{"smiles": "O=C(COC(=O)c1cccs1)Nc1nc(-c2ccccc2)cs1", "inhibition": "48.2% (inactive)"}
{"smiles": "N#CC1=C(N)Oc2n[nH]c(-c3cccs3)c2C1C1CCCCC1", "note": "(centres undefined)", "inhibition": "46.4% (inactive)"}
{"smiles": "Cc1ccc(Oc2ccccc2/C=N/O)cc1", "inhibition": "51.9% (active)"}
{"smiles": "OC(COCc1ccc2c(c1)OCO2)CN1CCN(Cc2ccccc2)CC1", "note": "(centres undefined)", "inhibition": "35.2% (inactive)"}
{"smiles": "CC(C)Sc1nnc([C@H](Cc2ccccc2)NC(=O)OC(C)(C)C)o1", "inhibition": "41.7% (inactive)"}
{"smiles": "COc1ccccc1OCC(=O)N/N=C/C=C/c1ccc([N+](=O)[O-])o1", "inhibition": "15.4% (inactive)"}
{"smiles": "COc1ccccc1OCCN1CSC(=S)N(C)C1", "inhibition": "54.5% (active)"}
{"smiles": "Cn1c(=O)c([N+](=O)[O-])c(-n2cnc3ccccc32)c2ccccc21", "inhibition": "14.3% (inactive)"}
{"smiles": "CCOC(=O)COc1ccccc1/C=C\\[N+](=O)[O-]", "inhibition": "101% (active)"}
{"smiles": "CCOC(=O)c1nnc(-c2ccc(C)cc2)nc1Sc1ccc(Cl)cc1", "inhibition": "29.1% (inactive)"}
{"smiles": "COc1cc(NC(=O)c2cccs2)cc(OC)c1", "inhibition": "82% (active)"}
{"smiles": "Cc1nn(-c2ccccc2)c(Cl)c1/C=C(\\C#N)C(=O)NC(C)C", "inhibition": "68.6% (active)"}
{"smiles": "COc1ccc(-c2nc(N)n(S(=O)(=O)c3ccc(C)cc3)n2)cc1", "inhibition": "63.5% (active)"}
{"smiles": "Cc1cc(C)n(CCOc2ccc(Cl)cc2Cl)n1", "inhibition": "56.7% (active)"}
{"smiles": "CS(=O)(=O)N(Cc1ccccc1)c1ccc(C(=O)Nc2cccnc2)cc1", "inhibition": "36% (inactive)"}
{"smiles": "COc1cccc(C(=O)N2CCCC(c3nc(-c4cccs4)no3)C2)c1", "note": "(centres undefined)", "inhibition": "22.3% (inactive)"}
{"smiles": "CN(C)CCCN(C(=O)c1ccc2c(c1)CCCC2)c1nc2ccc(F)cc2s1", "inhibition": "61.3% (active)"}
{"smiles": "CN(C)c1ccc(N=C/C=C2/N(C)c3ccccc3C2(C)C)cc1", "inhibition": "56.5% (active)"}
{"smiles": "CCOC(=O)c1c(-c2cccs2)csc1NC(=O)C(C)(C)C", "inhibition": "44.8% (inactive)"}
{"smiles": "O=C(Nc1cc(N2CCOCC2)ncn1)NC1(C(F)(F)F)Oc2ccc(Cl)cc2O1", "note": "(centres undefined)", "inhibition": "36.8% (inactive)"}
{"smiles": "COc1ccccc1C/C(N)=N/OC(=O)c1cccc([N+](=O)[O-])c1C", "inhibition": "41.5% (inactive)"}
{"smiles": "CCOC(=O)c1c(C)n(C)c2cc(-c3ccc(C)cc3)c(O)cc12", "inhibition": "41.5% (inactive)"}
{"smiles": "COc1ccc2c(c1)C1=NN(/C(C)=C/C(C)=O)C(c3ccc(F)cc3)C1CC2", "note": "(centres undefined)", "inhibition": "45.9% (inactive)"}
{"smiles": "CCCCCC(=O)Nc1ccc2oc(-c3cccnc3)nc2c1", "inhibition": "58.5% (active)"}
{"smiles": "Fc1ccc(NC(=S)N2CCSC2c2cccs2)cc1", "note": "(centres undefined)", "inhibition": "25.8% (inactive)"}
{"smiles": "Cn1cc(S(=O)(=O)N2CCN(c3cccc(C(F)(F)F)c3)CC2)c(=O)n(C)c1=O", "inhibition": "33.4% (inactive)"}
{"smiles": "CN(C)CCN(C(=O)/C=C/c1cccs1)c1nc2c(F)cc(F)cc2s1", "inhibition": "65.1% (active)"}
